Data from PubChem BioAssay (NCATS).
Results filed as inconclusive are left out. Entries that show only a call come without a potency. Calls of active or inactive are those of the source. Calls come from the whole dose curve; as a rule, active = well fitted cell-killing curve with a large enough effect; inconclusive = small, poorly fitted or top-dose-only effect; inactive = flat fitted curve, though single readings scatter.

assay: Cell Viability - Mesenchymal (AID 546); conditions: mesenchymal cells viability, qHTS; series mostly up to 91.7 µM;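 note: cells exposed to compound for 40 hours before reading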
Description: NIH Chemical Genomics Center [NCGC]
NIH Molecular Libraries Screening Centers Network [MLSCN]
National Institutes of Environmental Health Sciences [NIEHS]
National Toxicology Program [NTP]
We have developed a 1536-well cell-based assay for quantitative high throughput screening (qHTS) against a number of cell lines to determine in vitro cytotoxicity of small molecules. This particular assay uses the kidney mesenchymal cell line which is derived from normal human renal glomeruli.
NCGC Assay Protocol Summary:
The CellTiter-Glo luminescent cell viability assay (Promega) is a homogeneous method to measure the number of viable cells in culture. The end point readout of this assay is based on quantitation of intracellular ATP, an indicator of metabolic activity, using the luciferase reaction. Luciferase catalyzes the oxidation of beetle Luciferin to oxyluciferin and light in the presence of ATP. The luminescent signal is proportional to amount of ATP present.
Using the CellTiter-Glo luminescent cell viability assay, the amount of cellular ATP was measured in the kidney mesenchymal cell line with complete culture medium following compound treatment for 40 hours. The assay was performed in opaque white Kalypsys 1536-well plates. In the screen, tamoxifen and doxorubicin were used as positive controls. Library compounds were measured for their ability to cause acute toxicity in the cell line, as reflected by a decrease in intracellular ATP levels, in a concentration-dependent manner. […] AC50 values were determined from concentration-response data modeled with the standard Hill equation.
qHTS protocol for CellTiter Glo kidney mesenchymal cells cellular assay
[Step] [Parameter] [Value] [Description]
1. Reagent; 5 uL; 1000 kidney mesenchymal cells/well
2. Time; 5 hr; 37 °C incubation
4. Controls; 23 nL; Tamoxifen 0.34 uM to 100 uM & Doxorubicin 0.02 nM to 100 uM
5. Time; 40 hr; 37 °C incubation
6. Reagent; 5 uL; CellTiter Glo reagent
7. Time; 20 min; Room Temperature
8. Detection; Luminescence; Viewlux plate reader
Keywords: cell viability, cytotoxicity, Kidney mesenchymal cell line, luminescence, NTPHTS, NTPHTS_NCGC, NIEHS, EPA, DSSTox, MLSMR, MLSCN, NIH Roadmap, qHTS, NCGC
Potency is the fitted concentration of half-maximal effect.

| Compound | Potency |
| --- | --- |
| CCOP(=O)(OCC)OCC | inactive |
| O=C(O)C(Br)Br | inactive |
| CC(C)[N+](=O)[O-] | inactive |
| Clc1cccc2ccccc12 | inactive |
| CCCCCCCCCCCCCl | inactive |
| C=CCO | inactive |
| N#CC(Br)Br | inactive |
| CCC/C=N/O | inactive |
| CC(C)(C)C(O)(CCc1ccc(Cl)cc1)Cn1cncn1 (stereo not given) | inactive |
| CCCCC#N | inactive |
| Cc1ccc(N=C=O)cc1N=C=O | inactive |
| ClCCBr | inactive |
| Cc1cc(Cl)ccc1O | inactive |
| N#CCCCCC#N | inactive |
| O=[N+]([O-])c1ccc(Cl)cc1 | inactive |
| C=CCBr | inactive |
| [O-][Cl+2]([O-])O | inactive |
| O=S(=O)(Cl)c1ccccc1 | inactive |
| O=C(O)c1cc(Cl)ccc1Cl | inactive |
| Nc1ccc(-c2ccc(N)c(Cl)c2)cc1Cl | 31.6 µM (active) |

| Compound | Potency |
| --- | --- |
| ClCc1ccccc1 | inactive |
| FC(Cl)(Cl)Cl | inactive |
| O=C(O)C(Cl)Br (stereo not given) | inactive |
| C=CC(=O)OCC(CC)CCCC (stereo not given) | inactive |
| C/C=C/C=O | inactive |
| OCCOCCO | inactive |
| CCOC(=O)CC(SP(=O)(OC)OC)C(=O)OCC (stereo not given) | inactive |
| O=C(O)CBr | inactive |
| C=CCCC#N | inactive |
| O=S(=O)(O)F | inactive |
| Oc1ccc(Cl)c(Cl)c1 | inactive |
| COC(=O)Nc1nc2ccccc2[nH]1 | inactive |
| ClCC(Br)CBr (stereo not given) | inactive |
| O=Cc1ccc(Cl)cc1Cl | inactive |
| O=[N+]([O-])CCO | inactive |
| [C-]1=CC=CC1.[C-]1=CC=CC1.[Cl-].[Cl-].[Ti+4] | inactive |
| Nc1ccccc1-c1ccccc1 | inactive |
| COc1ccc(C=O)cc1 | inactive |
| CC[N+](=O)[O-] | inactive |
| Nc1c(Br)cc([N+](=O)[O-])cc1[N+](=O)[O-] | inactive |
